Here are results for 26 molecules from PubChem BioAssay AID1578 (Sanford-Burnham Center for Chemical Genomics, 2009).

The term inhibition denotes the drop in the measured response relative to a control, in per cent.

Hit rate of the full screen: of about 290,000 compounds, about 3,000 (1%) were called active. No stated cut-off is given here; in the data, active means inhibition mostly above about 36% (no sharp cut-off); inactive means mostly below about 34%. The sample as a whole holds a higher share of actives than the screen did.

The nature of this assay: inhibition of NOD1-driven NF-kB reporter – cell-based, luminescence, uHTS, primary screen (AID 1578).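 Further: HEK-293T reporter cells stimulated with the NOD1 agonist gamma-tri-DAP.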 The note with it: NOD1-driven NF-kB luciferase reporter cells, at 4 µM, active compounds read high.
In the case of `Cc1ccc(NC2=Nc3ccccc3N3C2=Nc2c(c(C)nn2-c2ccccc2)C3c2ccc(O)c(O)c2)cc1` (stereo unspecified), the inhibition is 2.5% (inactive). Consider `CCCCC(=O)NC(c1cccs1)c1cc(Cl)c2cccnc2c1O` (stereo unspecified), for which the inhibition was -31.4% (inactive). On to `CC1Sc2ccc(Cl)cc2-c2nc(N)ncc21` (stereo unspecified), for which the inhibition is 50.5% (active). Under `Cc1sc2ncnc(Sc3ccccc3C(=O)Nc3ccc(Br)cc3)c2c1C` stands 9.8% (inactive); under `Cc1ccc(/C=[N+](/[O-])C2SC(=S)N(C)C2(C)C)cc1` (stereo unspecified), -10.5% (inactive). Turning to `CCn1ncc(NC(=O)Nc2cccc(C(F)(F)F)c2)c1C(N)=O`, the inhibition is -12.4% (inactive). In the case of `O=C(COC(=O)Cc1ccc(-c2ccccc2)cc1)NCc1ccc(F)cc1`, the inhibition is -4.2% (inactive).

`COc1cc(/C=N/NC(=O)c2sc(N)c(C#N)c2C)ccc1O`: the inhibition is -14.2% (inactive). Under `CC(C)(C)NC(=O)COC(=O)c1ccccc1NC(=O)c1ccco1` stands -42.8% (inactive). The result for `CC(C)c1ccc(C(=O)NCc2ccc(Cl)cc2)cc1` reads -22.8% (inactive); that for `Cc1cc(C)nc(NC(=O)c2ccc(C)o2)n1`, -48.4% (inactive). `O=C(/C=C\Nc1ccccn1)c1ccccc1`: the inhibition was -49.1% (inactive).

With `COc1ccc(C(CC(=O)O)NC(=O)c2cccs2)cc1` (stereo unspecified), the inhibition was -11.2% (inactive). With `Cc1noc(C)c1CSc1cc(C)c2ccccc2n1`, the inhibition was -32.2% (inactive). With `COc1cc(OC)cc(OCC(O)Cn2cnc(-c3ccccc3)c2)c1` (stereo unspecified), the inhibition was -19.2% (inactive). Under `Cc1cccnc1NC(=O)c1cccc(S(=O)(=O)N2CCCc3ccccc32)c1` stands -13% (inactive); under `CCc1nc(Nc2ccc(N3CCN(C(C)=O)CC3)cc2)c2oc3ccccc3c2n1`, 7.6% (inactive). Regarding `CS(=O)(=O)c1ccc2nc(NC(=O)c3cccc(Cl)c3)sc2c1`, the inhibition is -1.3% (inactive). Take `CC(C)Cn1c(=O)c(C(=O)Nc2ccccc2S(N)(=O)=O)c(O)c2ccccc21`: the inhibition is -2.7% (inactive).

Turning to `O=C1CSC(c2ccccc2F)N1CCN1CCCCC1` (stereo unspecified), the inhibition is -19% (inactive). The result for `O=C(NCc1ccc(F)cc1)C(=O)Nc1nc(C23CC4CC(CC(C4)C2)C3)cs1` reads 46.9% (inactive); that for `O/N=C/c1ccccc1Oc1ccc(Cl)cc1`, 72.6% (active).

With `Cc1cc(NC(=O)/C=C/C(=O)N(c2ccccc2C)C(C(=O)NC2CCCC2)c2ccc(F)cc2)no1` (stereo unspecified), the inhibition was 30.5% (inactive). Regarding `Cc1ccc(-c2nc(-c3ccccn3)no2)cc1`, the inhibition is 89.5% (active).

Consider `O=C(COc1ccc(Cl)cc1Cl)NNC(=S)NC(=O)c1ccco1`, for which the inhibition is -10.8% (inactive). Under `COc1ccc(NC(=O)CNC(=O)c2c(C)nn(C)c2Cl)cc1` stands -25.4% (inactive).
